Inconclusive results are not listed. Activity calls are given as the source filed them. Rule for the calls, unless noted: active = hit-call score of the fitted dose curve at least 0.9, where 1 is the maximum; inactive = score below 0.9.
Assays:
[1] = biological target: Myc proto-oncogene protein (Homo sapiens) (UniProt P01106); assay: ATG_Myc_CIS: Attagene CIS-FACTORIAL HepG2 Assay for human Myelocytomatosis (Myc) Proto-Oncogene Transcription Factor (AID 2282990); settings: HepG2, Attagene cis-reporter transcription factor activity; actives raise or lower the signal
Myc proto-oncogene protein (Homo sapiens), sequence (P01106 whole entry, looked up): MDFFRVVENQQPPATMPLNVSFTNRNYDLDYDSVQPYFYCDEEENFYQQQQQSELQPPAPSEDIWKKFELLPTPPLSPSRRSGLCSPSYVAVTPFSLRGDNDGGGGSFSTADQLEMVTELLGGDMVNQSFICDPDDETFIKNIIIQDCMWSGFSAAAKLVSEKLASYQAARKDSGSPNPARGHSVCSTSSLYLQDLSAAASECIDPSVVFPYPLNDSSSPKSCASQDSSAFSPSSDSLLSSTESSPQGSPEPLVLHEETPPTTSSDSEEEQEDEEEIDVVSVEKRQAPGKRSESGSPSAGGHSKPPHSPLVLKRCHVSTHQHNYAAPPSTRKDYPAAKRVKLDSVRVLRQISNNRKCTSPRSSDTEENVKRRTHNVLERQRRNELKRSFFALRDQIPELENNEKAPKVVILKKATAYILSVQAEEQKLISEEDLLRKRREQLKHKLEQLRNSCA
Summary of the method: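 HepG2, transient MRTU transfection (cis promoters, endogenous TFs); 24 h dosing; TriZol RNA → oligo(dT) RT → PCR → 6-FAM primer extension → HpaI cut → CE. Bidirectional fit vs DMSO.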

[2] = ATG_NF_kB_CIS: Attagene CIS-FACTORIAL HepG2 Assay for human Nuclear Factor Kappa B (NF-kB) (AID 2282991); settings: HepG2 Attagene cis-factorial NF-kB reporter mRNA; actives raise or lower the signal
Summary of the method: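 HepG2, transient multi-reporter transfection, cis promoter elements (endogenous TFs). 24 h exposure. Total RNA → RT → PCR → 6-FAM label → HpaI → CE. Gain/loss vs DMSO.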

[3] = ATG_Oct_MLP_CIS: Attagene CIS-FACTORIAL HepG2 Assay for human Octamer-Binding Transcription Factor (Oct) (AID 2282993); settings: HepG2 Attagene cis-factorial Oct reporter, mRNA; actives raise or lower the signal
Summary of the method: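 Using HepG2 cells bearing transfected cis-reporter constructs, mRNA induction was read after 24 h by fluorescent RT-PCR and capillary electrophoresis, with DMSO defining baseline for gain- or loss-of-signal fits.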

[4] = BSK_3C_TissueFactor: BioMAP Diversity Plus: 3C Assay for Tissue Factor Biomarker Activity (AID 2282997); settings: BioMAP 3C HUVEC, tissue factor biomarker readout; actives raise or lower the signal
Summary of the method: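 Primary human umbilical vein endothelial cells in the 3C system were exposed to test chemical for 24 h, then Tissue Factor measured by ELISA. Activity was fitted bidirectionally against DMSO as negative control and baseline.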

[5] = BSK_3C_uPAR: BioMAP Diversity Plus: 3C Assay for Urokinase-type plasminogen activator receptor (uPAR) Biomarker Activity (AID 2282998); settings: BioMAP 3C HUVEC, uPAR biomarker ELISA; actives raise or lower the signal
Summary of the method: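 In this endothelial cell-based assay, human umbilical vein primary cells were treated with chemicals and harvested at 24 h. uPAR was quantified using ELISA, with gains or losses fitted relative to DMSO controls.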

[6] = BSK_3C_VCAM1: BioMAP Diversity Plus: 3C Assay for Vascular cell adhesion molecule 1 (VCAM1) Biomarker Activity (AID 2282999); settings: BioMAP 3C HUVEC, VCAM1 ELISA, cytokine-stimulated; actives raise or lower the signal
Summary of the method: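 Endothelial cells from human umbilical vein are treated with test chemical. At 24 h, VCAM-1 is measured by ELISA, and responses in either direction are fitted relative to DMSO.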

[7] = biological target: human Peroxisome Proliferator-activated Receptor alpha (PPARa), PPARA (gene 5465) (UniProt Q07869); assay: ATG_PPARa_TRANS: Attagene TRANS-FACTORIAL HepG2 Assay for human Peroxisome Proliferator-activated Receptor alpha (PPARa) (AID 2283001; active = hit-call score of the fitted dose curve at least 0.9, where 1 is the maximum;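 for AC50: potency for gain of reporter signal over DMSO so agonist or activator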)
human Peroxisome Proliferator-activated Receptor alpha (PPARa), PPARA (gene 5465), sequence (Q07869 whole entry, looked up, the tested form may be a part): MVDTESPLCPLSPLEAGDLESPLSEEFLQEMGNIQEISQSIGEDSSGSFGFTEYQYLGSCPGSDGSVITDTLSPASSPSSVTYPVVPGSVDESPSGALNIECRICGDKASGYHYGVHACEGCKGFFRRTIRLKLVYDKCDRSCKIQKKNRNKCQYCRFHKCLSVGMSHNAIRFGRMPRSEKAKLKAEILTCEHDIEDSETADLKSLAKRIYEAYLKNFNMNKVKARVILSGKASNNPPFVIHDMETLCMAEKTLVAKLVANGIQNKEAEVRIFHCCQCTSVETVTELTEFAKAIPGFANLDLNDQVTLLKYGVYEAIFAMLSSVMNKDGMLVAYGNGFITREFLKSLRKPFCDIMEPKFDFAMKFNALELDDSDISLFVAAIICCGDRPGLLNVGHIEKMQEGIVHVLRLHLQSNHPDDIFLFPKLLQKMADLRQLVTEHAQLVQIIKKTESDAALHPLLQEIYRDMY
Summary of the method: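 Read-out is fluorescence of reporter cDNA fragments resolved by capillary electrophoresis after RT-PCR. Human HepG2 liver cells carried transfected PPARa-Gal4 chimera and GAL4-UAS reporter units, treated 24 h; activity scored as increase over DMSO.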

[8] = biological target: human Peroxisome Proliferator-activated Receptor delta (PPARd), PPARD (gene 5467) (UniProt Q03181); assay: ATG_PPARd_TRANS: Attagene TRANS-FACTORIAL HepG2 Assay for human Peroxisome Proliferator-activated Receptor delta (PPARd) (AID 2283002; active = hit-call score of the fitted dose curve at least 0.9, where 1 is the maximum)
human Peroxisome Proliferator-activated Receptor delta (PPARd), PPARD (gene 5467), sequence (Q03181 whole entry, looked up, the tested form may be a part): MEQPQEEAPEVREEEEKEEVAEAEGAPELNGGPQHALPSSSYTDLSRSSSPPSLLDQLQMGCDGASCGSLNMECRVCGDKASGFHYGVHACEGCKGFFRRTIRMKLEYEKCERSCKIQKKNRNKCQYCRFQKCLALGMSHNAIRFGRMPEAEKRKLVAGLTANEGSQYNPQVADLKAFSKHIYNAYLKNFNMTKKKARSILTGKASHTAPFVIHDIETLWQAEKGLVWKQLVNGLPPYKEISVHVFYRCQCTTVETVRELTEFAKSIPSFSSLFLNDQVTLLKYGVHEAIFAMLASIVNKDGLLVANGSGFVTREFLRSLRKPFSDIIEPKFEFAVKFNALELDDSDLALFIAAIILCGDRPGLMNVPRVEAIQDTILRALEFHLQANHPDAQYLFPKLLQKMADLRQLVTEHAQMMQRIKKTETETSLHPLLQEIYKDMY
Summary of the method: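 Transient HepG2 transfection (multiple GAL4-UAS RTUs, chimeric receptor-Gal4); 24 h dosing; total RNA → oligo(dT) RT → PCR → 6-FAM primer extension → HpaI cut → CE. Positive direction vs DMSO.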

[9] = read-out: Intercellular Adhesion Molecule 1 (ICAM1), ICAM1 (gene 3383); assay: BSK_3C_ICAM1: BioMAP Diversity Plus: 3C Assay for Intercellular Adhesion Molecule 1 (ICAM1) Biomarker Activity (AID 2283003); settings: primary human endothelial cells (HUVEC); actives raise or lower the signal
Summary of the method: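 HUVEC primary cells stimulated under 3C conditions; ICAM1 measured by ELISA 24 h after compound dosing. Curves fitted bidirectionally against the DMSO baseline. Overt cytotoxicity checked by SRB staining of parallel cultures.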

[10] = BSK_3C_Proliferation: Cell Proliferation Assessment in the BioMAP Diversity Plus: 3C Assay (AID 2283006); settings: primary human endothelial cells (HUVEC);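 for AC50: potency may reflect either rise or fall in cell number versus DMSO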
Summary of the method: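 Subconfluent HUVEC (3C system) cultured with chemical; relative cell number read at 48 h by sulforhodamine B total-protein staining (0.1% SRB after 10% TCA fixation, 560 nm). Bidirectional fit relative to DMSO.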

[11] = biological target: human RAR-related Orphan Receptor beta (RORb), RORB (gene 6096) (UniProt Q92753); assay: ATG_RORb_TRANS: Attagene TRANS-FACTORIAL HepG2 Assay for human RAR-related Orphan Receptor beta (RORb) (AID 2283010; active = hit-call score of the fitted dose curve at least 0.9, where 1 is the maximum)
human RAR-related Orphan Receptor beta (RORb), RORB (gene 6096), sequence (Q92753 whole entry, looked up, the tested form may be a part): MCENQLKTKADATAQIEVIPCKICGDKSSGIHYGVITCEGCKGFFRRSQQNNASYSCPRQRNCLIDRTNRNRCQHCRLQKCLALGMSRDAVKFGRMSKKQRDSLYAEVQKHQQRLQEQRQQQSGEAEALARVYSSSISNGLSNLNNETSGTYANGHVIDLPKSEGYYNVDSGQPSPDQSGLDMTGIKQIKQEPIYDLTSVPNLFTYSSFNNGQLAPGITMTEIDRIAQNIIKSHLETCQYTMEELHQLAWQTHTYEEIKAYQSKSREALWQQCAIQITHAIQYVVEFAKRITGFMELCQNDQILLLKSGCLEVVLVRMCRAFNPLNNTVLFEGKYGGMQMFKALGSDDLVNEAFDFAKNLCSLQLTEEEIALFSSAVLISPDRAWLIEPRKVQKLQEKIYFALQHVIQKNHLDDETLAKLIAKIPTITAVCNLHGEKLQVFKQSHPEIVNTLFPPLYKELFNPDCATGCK
Summary of the method: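 HepG2 cells transiently transfected with GAL4-UAS reporter units expressing chimeric NR-Gal4 protein; reporter mRNA measured 24 h after dosing by RT-PCR, 6-FAM labelling and capillary electrophoresis. Gain-of-signal fitted relative to DMSO baseline.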

[12] = biological target: Cellular tumor antigen p53 (Homo sapiens) (UniProt P04637); assay: ATG_p53_CIS: Attagene CIS-FACTORIAL HepG2 Assay for human p53 Transcription Factor (AID 2282994); settings: HepG2 p53 cis-element reporter, Attagene mRNA; actives raise or lower the signal
Cellular tumor antigen p53 (Homo sapiens), sequence (P04637 whole entry, looked up): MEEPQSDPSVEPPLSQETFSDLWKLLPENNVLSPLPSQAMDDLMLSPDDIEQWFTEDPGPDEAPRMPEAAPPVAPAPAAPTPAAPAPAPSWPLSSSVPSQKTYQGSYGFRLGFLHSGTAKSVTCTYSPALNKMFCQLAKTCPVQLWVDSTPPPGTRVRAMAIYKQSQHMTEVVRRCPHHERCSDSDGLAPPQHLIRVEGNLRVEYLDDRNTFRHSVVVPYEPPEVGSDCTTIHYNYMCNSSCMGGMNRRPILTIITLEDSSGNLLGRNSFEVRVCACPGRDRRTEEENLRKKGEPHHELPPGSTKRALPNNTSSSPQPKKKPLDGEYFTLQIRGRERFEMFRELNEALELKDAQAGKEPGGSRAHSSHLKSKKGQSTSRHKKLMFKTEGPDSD
Summary of the method: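 HepG2 cells transiently transfected with cis-regulated multiple reporter transcription units, dosed 24 h. Reporter mRNA measured by RT-PCR, 6-FAM primer extension, HpaI digestion and capillary electrophoresis; bidirectional fit relative to DMSO.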

[13] = BSK_4H_Eotaxin3: BioMAP Diversity Plus: 4H Assay for Eotaxin 3 Biomarker Activity (AID 2283000); settings: primary human endothelial cells (HUVEC); actives raise or lower the signal
Summary of the method: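 HUVEC, 24 h post-dose, ELISA for Eotaxin-3/CCL26. Gain or loss of signal fitted bidirectionally vs DMSO baseline.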

[14] = biological target: Nuclear receptor subfamily 1 group I member 2 (Homo sapiens) (UniProt O75469); assay: ATG_PXR_TRANS: Attagene TRANS-FACTORIAL HepG2 Assay for human Pregnane X Receptor (PXR) (AID 2283008; active = hit-call score of the fitted dose curve at least 0.9, where 1 is the maximum)
Nuclear receptor subfamily 1 group I member 2 (Homo sapiens), sequence (O75469 whole entry, looked up, the tested form may be a part): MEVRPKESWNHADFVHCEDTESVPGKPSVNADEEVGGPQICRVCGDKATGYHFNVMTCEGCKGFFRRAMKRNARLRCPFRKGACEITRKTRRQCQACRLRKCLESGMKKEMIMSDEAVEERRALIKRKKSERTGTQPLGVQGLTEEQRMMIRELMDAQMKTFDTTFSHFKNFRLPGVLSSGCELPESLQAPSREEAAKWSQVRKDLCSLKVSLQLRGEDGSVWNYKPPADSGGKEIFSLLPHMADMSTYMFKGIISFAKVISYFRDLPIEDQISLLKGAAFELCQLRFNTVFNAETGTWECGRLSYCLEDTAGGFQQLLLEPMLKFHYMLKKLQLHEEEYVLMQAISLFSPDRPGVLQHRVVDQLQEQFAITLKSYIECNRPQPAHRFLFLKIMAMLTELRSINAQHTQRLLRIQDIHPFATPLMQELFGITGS
Summary of the method: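 HepG2 cells transiently transfected with GAL4-UAS reporter units and PXR-Gal4 chimera, exposed 24 h. Reporter mRNA quantified by RT-PCR, fluorescent labelling, HpaI digestion and capillary electrophoresis; gain of signal vs DMSO.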

[15] = biological target: human Retinoic Acid Receptor gamma (RARg), RARG (gene 5916) (UniProt P13631); assay: ATG_RARg_TRANS: Attagene TRANS-FACTORIAL HepG2 Assay for human Retinoic Acid Receptor gamma (RARg) (AID 2283009; active = hit-call score of the fitted dose curve at least 0.9, where 1 is the maximum)
human Retinoic Acid Receptor gamma (RARg), RARG (gene 5916), sequence (P13631 whole entry, looked up, the tested form may be a part): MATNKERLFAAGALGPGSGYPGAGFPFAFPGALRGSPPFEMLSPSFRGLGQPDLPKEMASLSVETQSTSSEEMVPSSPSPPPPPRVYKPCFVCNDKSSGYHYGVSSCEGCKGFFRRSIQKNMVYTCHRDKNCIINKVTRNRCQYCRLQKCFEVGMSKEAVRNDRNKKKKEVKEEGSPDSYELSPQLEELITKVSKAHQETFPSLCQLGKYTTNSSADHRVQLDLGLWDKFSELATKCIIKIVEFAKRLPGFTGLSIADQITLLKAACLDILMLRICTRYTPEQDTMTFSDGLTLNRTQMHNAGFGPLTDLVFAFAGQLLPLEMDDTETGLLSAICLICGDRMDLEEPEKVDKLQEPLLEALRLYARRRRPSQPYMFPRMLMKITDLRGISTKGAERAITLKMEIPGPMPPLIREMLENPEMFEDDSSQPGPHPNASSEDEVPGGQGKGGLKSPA
Summary of the method: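 HepG2 transiently transfected with GAL4-UAS reporter units and chimeric NR-Gal4 constructs; 24 h compound exposure. Reporter mRNA quantified by RT-PCR, FAM labeling, HpaI digestion and capillary electrophoresis; gain-of-signal versus DMSO.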

[16] = biological target: Retinoic acid receptor RXR-alpha (Homo sapiens) (UniProt P19793); assay: ATG_RXRa_TRANS: Attagene TRANS-FACTORIAL HepG2 Assay for human Retinoid X Receptor alpha (RXRa) (AID 2283012; active = hit-call score of the fitted dose curve at least 0.9, where 1 is the maximum)
Retinoic acid receptor RXR-alpha (Homo sapiens), sequence (P19793 whole entry, looked up, the tested form may be a part): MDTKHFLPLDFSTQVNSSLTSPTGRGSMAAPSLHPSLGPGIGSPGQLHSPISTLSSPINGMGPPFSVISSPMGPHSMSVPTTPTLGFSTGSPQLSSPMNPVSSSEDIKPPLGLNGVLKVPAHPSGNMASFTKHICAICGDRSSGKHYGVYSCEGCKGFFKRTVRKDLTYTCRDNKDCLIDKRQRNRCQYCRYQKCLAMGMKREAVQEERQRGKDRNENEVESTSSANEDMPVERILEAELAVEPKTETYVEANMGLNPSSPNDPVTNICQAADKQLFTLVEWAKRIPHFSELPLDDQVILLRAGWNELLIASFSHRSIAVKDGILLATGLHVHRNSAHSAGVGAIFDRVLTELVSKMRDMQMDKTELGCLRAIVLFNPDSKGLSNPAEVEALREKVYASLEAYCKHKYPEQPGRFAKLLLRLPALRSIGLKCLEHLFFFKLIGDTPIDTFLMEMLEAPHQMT
Summary of the method: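 HepG2 cells transiently transfected with GAL4-UAS reporter units and chimeric RXRa-Gal4 protein, treated 24 h. Reporter mRNA measured by RT-PCR, fluorescent labelling, HpaI digestion and capillary electrophoresis. Induction fitted against DMSO.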

[17] = ATG_NRF2_ARE_CIS: Attagene CIS-FACTORIAL HepG2 Assay for human Nuclear Factor Erythroid 2 Related Factor 2 (NFR2) response to Antioxidant Response Elements (ARE) (AID 2282992); settings: HepG2 Attagene ARE/NRF2 reporter, transcription factor activity; actives raise or lower the signal;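 for AC50: reporter mRNA level measured by RT-PCR and capillary electrophoresis fluorescence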
Summary of the method: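 HepG2 cells transiently transfected with multiplexed cis-element reporter constructs, 24 h after chemical dosing; reporter mRNA quantified by RT-PCR, fluorescent primer extension, HpaI digestion and capillary electrophoresis. Bidirectional fit relative to DMSO.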

[18] = biological target: human Retinoic Acid Receptor beta (RARb), RARB (gene 5915) (UniProt P10826); assay: ATG_RARb_TRANS: Attagene TRANS-FACTORIAL HepG2 Assay for human Retinoic Acid Receptor beta (AID 2283004; active = hit-call score of the fitted dose curve at least 0.9, where 1 is the maximum)
human Retinoic Acid Receptor beta (RARb), RARB (gene 5915), sequence (P10826 whole entry, looked up, the tested form may be a part): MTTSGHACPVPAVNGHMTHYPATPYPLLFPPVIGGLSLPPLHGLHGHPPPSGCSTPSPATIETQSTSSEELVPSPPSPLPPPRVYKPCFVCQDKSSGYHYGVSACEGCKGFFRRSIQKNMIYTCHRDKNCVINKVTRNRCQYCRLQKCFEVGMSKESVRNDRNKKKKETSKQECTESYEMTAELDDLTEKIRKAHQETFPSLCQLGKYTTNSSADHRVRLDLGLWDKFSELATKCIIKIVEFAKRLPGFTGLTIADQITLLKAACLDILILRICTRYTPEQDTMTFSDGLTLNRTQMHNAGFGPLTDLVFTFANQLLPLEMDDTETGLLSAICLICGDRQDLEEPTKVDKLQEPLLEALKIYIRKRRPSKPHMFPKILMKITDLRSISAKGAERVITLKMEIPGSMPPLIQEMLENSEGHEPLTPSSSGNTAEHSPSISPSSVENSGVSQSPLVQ
Summary of the method: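 HepG2 cells transiently transfected with multiplexed GAL4-UAS reporter units expressing chimeric NR–Gal4 fusions; 24 h compound exposure. Reporter mRNA quantified by RT-PCR, 6-FAM labelling, HpaI digestion and capillary electrophoresis; gain-of-signal fitted against DMSO baseline.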

Measured: AC50

CCCCCCCCCCCCCCCCO
not listed: [12] | [13] | [14] | [15] | [16] | [17] | [18]
inactive: all other assays above

CC1(C)C(=O)NC(=O)N1CO
active: [10] 5.5 µM
not listed: [7] | [11] | [14] | [15] | [16] | [17] | [18]
inactive: all other assays above

O=C1OC(c2ccc(O)cc2)(c2ccc(O)cc2)c2ccccc21
active: [1] 180 µM | [2] 176 µM | [3] 26.2 µM | [5] 14.6 µM | [6] 29.7 µM | [10] 15 µM | [14] 0.604 µM
inactive: [4] | [13] | [9] | [15] | [16]

CO[C@@H]1COCC[C@@H]1N[C@@H]1CC[C@@](C(=O)N2CCc3ncc(C(F)(F)F)cc3C2)(C(C)C)C1
not listed: [7] | [11] | [13] | [15] | [16] | [17] | [18]
inactive: all other assays above

CS(=O)(=O)c1ccc([C@@H](C[C@H]2CCC(=O)C2)C(=O)Nc2cnccn2)cc1Cl
active: [17] 48.9 µM
not listed: [8] | [10] | [13] | [15] | [18]
inactive: all other assays above

CCCC(=O)O
inactive: [1] | [2] | [3] | [4] | [5] | [6] | [13] | [9] | [14] | [15]

O=C1CCCCC1
not listed: [10] | [11] | [12] | [14] | [15] | [18]
inactive: all other assays above

Nc1nc(=S)c2[nH]cnc2[nH]1
active: [17] 2.69 µM | [3] 35.5 µM
not listed: [2] | [8] | [10] | [12] | [14]
inactive: all other assays above

CC(C)COC(=O)CCCCC(=O)OCC(C)C
not listed: [8] | [11] | [12] | [16]
inactive: all other assays above

CCCCCCC(CCCCCCCCCCC(=O)OCC(COC(C)=O)OC(C)=O)OC(C)=O (centres undefined)
active: [7] 13.8 µM | [10] 10 µM
not listed: [11] | [12] | [13] | [15] | [16] | [18]
inactive: all other assays above

O=C(O)c1[nH]n(-c2ccc(S(=O)(=O)O)cc2)c(=O)c1N=Nc1ccc(S(=O)(=O)O)cc1
not listed: [12] | [14] | [15] | [16] | [17] | [18]
inactive: all other assays above

O=NO
not listed: [8] | [12] | [15]
inactive: all other assays above

NCCOCCOCCN
not listed: [8] | [11] | [12] | [13] | [15] | [18]
inactive: all other assays above

c1ccc2occc2c1
inactive: [1] | [2] | [3] | [4] | [5] | [6] | [13] | [7] | [9] | [10]

CC1=C(C)S(=O)(=O)CCS1(=O)=O
inactive: [1] | [2] | [3] | [4] | [5] | [6] | [7] | [9] | [14]

C=CCCCCCCCCCCCC
not listed: [7] | [11] | [13] | [15] | [18]
inactive: all other assays above

Oc1ccc(O)cc1
active: [6] 15.6 µM | [13] 20 µM
not listed: [8] | [10] | [12] | [14] | [16] | [17]
inactive: all other assays above

COc1ccc(OC(F)(F)F)cc1CN[C@H]1CCCN[C@H]1c1ccccc1
active: [17] 11 µM | [4] 6.74 µM | [5] 20 µM | [13] 26.9 µM | [10] 28.2 µM | [14] 2.95 µM
not listed: [11] | [12] | [15] | [18]
inactive: all other assays above

Cc1c(C)c2c(c(C)c1O)CCC(C)(COc1ccc(CC3SC(=O)NC3=O)cc1)O2 (centres undefined)
inactive: [1] | [2] | [3] | [7] | [8] | [16]
active: [17] 11 µM | [4] 33.5 µM | [5] 23.8 µM | [6] 35 µM | [13] 30.2 µM | [9] 31.1 µM | [14] 3.5 µM

— PubChem BioAssay (EPA / NIEHS)
